Measured values reported in PubChem BioAssay (Tox21).
Several values for one entry are separate records, joined by “and”; a condition that tells them apart may be missing. Equal entries are not always repeated. Records with an inconclusive call do not appear. Activity calls are given as the source filed them. Unless noted, calls come from the whole dose curve; as a rule, active = well fitted curve in the direction sought with a large enough effect in the repeat runs; inconclusive = weak or mixed curves; inactive = no such curve, though single readings can be large; an effect the other way counts as inactive or inconclusive.

Tests used:
[1] = qHTS assay to identify small molecule antagonists of the sonic hedgehog signaling (Shh) pathway (AID 1259369; calls by dose curve; note: nearly all actives have a fitted effect of over 45% in size; note: potency is the fitted concentration of half-maximal effect)
Method in brief: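 Antagonist mode: compound added to 3T3 Gli1-Luc cells followed by conditioned-medium stimulation, 24 h at 37 C, 5% CO2. Inhibition taken as loss of Gli1-driven luciferase luminescence.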

[2] = qHTS assay to identify small molecule agonists of the androgen receptor (AR) signaling pathway in the presence of an antagonist - cell viability counter screen (AID 1259379); note: nearly all actives have a fitted effect of over 25% in size; note: potency is the fitted concentration of half-maximal effect
Method in brief: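 Cytotoxicity counter-screen run in the same wells as the nilutamide-challenged (3.0 µM final) AR agonist assay in MDA-kb2 cells. Compounds tested at 15 concentrations for 16 h, 37 °C without CO2; CellTiter-Fluor fluorescence read.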

[3] = qHTS assay to identify small molecule agonists of the estrogen receptor beta (ER-beta) signaling pathway - cell viability counter screen (AID 1259380); note: nearly all actives have a fitted effect of over 30% in size; note: potency is the fitted concentration of half-maximal effect
Method in brief: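 Cell viability counter screen: CellTiter-Glo luminescence (30 min, room temperature) measured in the same wells as the beta-lactamase readout, after 16 hr compound exposure at 37C of ER-beta-bla HEK293T cells in 2% charcoal-stripped FBS medium.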

[4] = qHTS assay to identify small molecule antagonists of the estrogen receptor beta (ER-beta) signaling pathway - cell viability counter screen (AID 1259382);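 note: HEK293T cells carrying ER-beta-UAS-bla reporter stimulated with estradiol; series mostly up to about 92 µM; nearly all actives have a fitted effect of over 55% in size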
Method in brief: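 Cytotoxicity was measured in the same wells by CellTiter-Glo luminescence after 30 min at room temperature. Cells were ER-beta-bla HEK293T in charcoal-stripped serum, given compound together with 1 nM E2 and incubated 16 h at 37C.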

[5] = target: Estrogen receptor (Homo sapiens) (UniProt P03372); experiment: qHTS assay to identify small molecule agonists of the estrogen receptor alpha (ER-alpha) signaling pathway in the presence of an antagonist (AID 1259383; calls by dose curve; note: top concentration of the series differs between compounds; nearly all actives have a fitted effect of over 15% in size)
Method in brief: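 Agonist-mode confirmation run in the presence of 10.0nM (final) ICI-182,780 antagonist. The reporter was ERE-driven luciferase in VM7Luc4E2 cells, grown in charcoal-stripped serum. Cells were exposed to 15-concentration compound series for 22hr, then ONE-Glo luminescence was read.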

[6] = qHTS assay to identify small molecule agonists of the estrogen receptor alpha (ER-alpha) signaling pathway in the presence of an antagonist - cell viability counter screen (AID 1259386); note: nearly all actives have a fitted effect of over 30% in size; note: potency is the fitted concentration of half-maximal effect
Method in brief: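 Compounds tested at 15 concentrations for 22 h at 37C alongside 10.0nM (final) ICI-182,780 antagonist, in VM7Luc4E2 cells grown in phenol red-free, charcoal-stripped medium. Viability read by CellTiter-Fluor fluorescence after 1 h reagent incubation.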

[7] = target: Progesterone receptor (Homo sapiens) (UniProt P06401); experiment: qHTS assay to identify small molecule agonists of the progesterone receptor (PR) signaling pathway (AID 1346784; calls by dose curve; note: nearly all actives have a fitted effect of over 30% in size; note: potency is the fitted concentration of half-maximal effect)
Method in brief: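 Seed PR-UAS-bla HEK 293T cells (2% charcoal-stripped FBS), incubate 6 hr at 37C; add compounds in DMSO, 16 hr at 37C; add LiveBLAzer B/G substrate, 2 hr RT; read fluorescence intensity.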

[8] = target: Progesterone receptor (Homo sapiens) (UniProt P06401); experiment: qHTS assay to identify small molecule antagonists of the progesterone receptor (PR) signaling pathway (AID 1346795; active = well fitted inhibition curve with a large enough effect in the signal ratio in the repeat runs, not every such curve was filed as active; the % refers to the signal ratio)
Method in brief: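 Screening used a GripTite HEK293T line with PR-responsive UAS-beta-lactamase. Cells were challenged with compound in the presence of 1 nM R5020 final for 16 hr at 37C; B/G FRET substrate, 2 hr room temperature, fluorescence.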

[9] = qHTS assay to identify small molecule antagonists of the progesterone receptor (PR) signaling pathway - cell viability counter screen (AID 1346798); note: series mostly up to about 92 µM; nearly all actives have a fitted effect of over 50% in size
Method in brief: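 Measures cytotoxicity in parallel with the PR antagonist reporter read: HEK293T PR-UAS-bla cells get compound and R5020 for 16 hr, and remaining viable cells are quantified by CellTiter-Glo luminescence.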

[10] = qHTS assay to identify small molecule agonists of the progesterone receptor (PR) signaling pathway - cell viability counter screen (AID 1346799; calls by dose curve; note: nearly all actives have a fitted effect of over 45% in size)
Method in brief: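 Using the same plates as the PR reporter screen, HEK293T PR-UAS-bla cells received compounds for 16 hr at 37C and were then lysed with CellTiter-Glo; luminescence was read 30 min later at room temperature.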

[11] = qHTS assay to identify small molecule antagonists of the TGF-beta/Smad signaling pathway - cell viability counter screen (AID 1346824); note: nearly all actives have a fitted effect of over 50% in size
Method in brief: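 SBE-bla HEK 293T cells, incubated overnight, then compound plus 0.25 ng/mL TGF-beta1 (stock added) for 5 hr at 37 C. Viability was read in the same wells by CellTiter-Glo luminescence after 30 min at room temperature.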

[12] = qHTS assay to identify small molecule agonists of the TGF-beta/Smad signaling pathway - cell viability counter screen (AID 1346829); note: top concentration of the series differs between compounds; nearly all actives have a fitted effect of over 45% in size
Method in brief: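 Same-well cytotoxicity: CellTiter-Glo added after the 2 hr room-temperature beta-lactamase substrate step, luminescence measured 30 min later; cells had 5 hr of compound at 37 C.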

[13] = qHTS assay to identify small molecule agonists of the TGF-beta/Smad signaling pathway (AID 1346859; active = well fitted activation curve with a large enough effect in the signal ratio in the repeat runs, not every such curve was filed as active; the % refers to the signal ratio; note: series mostly up to about 77 µM)
Method in brief: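 Beta-lactamase reporter activity downstream of Smad binding elements was measured in stably transfected HEK 293T cells; compounds were incubated for 5 hr, substrate for 2 hr at room temperature.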

[14] = target: Thyrotropin-releasing hormone receptor (Homo sapiens) (UniProt P34981); experiment: qHTS assay to identify small molecule antagonists of the thyrotropin-releasing hormone receptor (TRHR) signaling pathway (AID 1346877; active = well fitted inhibition curve with a large enough effect in the repeat runs, not every such curve was filed as active; note: series mostly up to about 51 µM)
Method in brief: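 Antagonist mode: after a 5 min room-temperature compound exposure, cells were stimulated with 1 nM (final) TRH. Dye-loaded TRHR-HEK293 cells were used, and calcium-dependent fluorescence was followed for 3 min, with 15-point titrations run in triplicate.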

[15] = target: Thyrotropin-releasing hormone receptor (Homo sapiens) (UniProt P34981); experiment: qHTS assay to identify small molecule agonists of the thyrotropin-releasing hormone receptor (TRHR) signaling pathway (AID 1346891; calls by dose curve; note: potency is the fitted concentration of half-maximal effect;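 for activation: HEK293 cells expressing TRHR with calcium dye readout; series mostly up to about 58 µM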)
Method in brief: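 Overnight-plated (18 h, 37 °C, 5% CO2) TRHR-Hek293 cells; 2 h calcium dye at 37 °C; compound in DMSO; 3-min kinetic fluorescence read.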

[16] = qHTS assay to identify small molecule agonists or antagonists of the thyroid stimulating hormone receptor (TSHR) signaling pathway - wild type cell line counter screen (AID 1259384; calls by dose curve)
Method in brief: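 Wild-type Hek293 cells, 800/well, 18 h at 37C, then compound with Ro20-1724 for 30 min RT. cAMP by HTRF (cAMP-d2/anti-cAMP cryptate), 1 h RT, fluorescence read. 15 concentrations, triplicates.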

[17] = target: Thyrotropin receptor (Homo sapiens) (UniProt P16473); experiment: qHTS assay to identify small molecule antagonists of the thyroid stimulating hormone receptor (TSHR) signaling pathway (AID 1259385; calls by dose curve; note: nearly all actives have a fitted effect of over 20% in size)
Method in brief: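 TSHR-HEK293 cells (800/well) plated 18 h, then compounds with Ro20-1724 and TSH at 1.5 ng/mL final, 30 min at room temperature. cAMP quantified by HTRF (cAMP-d2/anti-cAMP-cryptate, 1 h); 15 concentrations in triplicate.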

Measured: Potency

Sequence of Thyrotropin receptor (Homo sapiens) (P16473 whole entry, looked up): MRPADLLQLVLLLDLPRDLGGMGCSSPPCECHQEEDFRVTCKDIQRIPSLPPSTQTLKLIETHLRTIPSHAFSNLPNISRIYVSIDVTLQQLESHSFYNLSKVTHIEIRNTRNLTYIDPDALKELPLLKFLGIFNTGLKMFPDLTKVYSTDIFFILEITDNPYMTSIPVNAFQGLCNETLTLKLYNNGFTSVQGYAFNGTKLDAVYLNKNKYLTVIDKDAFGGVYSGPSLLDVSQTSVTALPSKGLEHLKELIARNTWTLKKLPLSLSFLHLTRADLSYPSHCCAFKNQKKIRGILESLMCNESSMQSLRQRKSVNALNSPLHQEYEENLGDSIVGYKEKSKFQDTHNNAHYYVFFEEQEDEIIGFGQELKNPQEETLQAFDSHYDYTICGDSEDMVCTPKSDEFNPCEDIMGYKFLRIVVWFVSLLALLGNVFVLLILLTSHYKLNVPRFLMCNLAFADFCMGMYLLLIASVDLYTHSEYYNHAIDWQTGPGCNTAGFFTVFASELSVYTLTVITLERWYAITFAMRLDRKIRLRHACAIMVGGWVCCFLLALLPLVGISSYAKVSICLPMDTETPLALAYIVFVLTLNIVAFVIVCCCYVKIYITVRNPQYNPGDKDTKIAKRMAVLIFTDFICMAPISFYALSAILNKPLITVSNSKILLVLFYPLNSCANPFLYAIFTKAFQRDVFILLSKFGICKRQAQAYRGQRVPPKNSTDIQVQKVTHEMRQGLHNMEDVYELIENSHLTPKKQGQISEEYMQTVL
Sequence of Progesterone receptor (Homo sapiens) (P06401 whole entry, looked up): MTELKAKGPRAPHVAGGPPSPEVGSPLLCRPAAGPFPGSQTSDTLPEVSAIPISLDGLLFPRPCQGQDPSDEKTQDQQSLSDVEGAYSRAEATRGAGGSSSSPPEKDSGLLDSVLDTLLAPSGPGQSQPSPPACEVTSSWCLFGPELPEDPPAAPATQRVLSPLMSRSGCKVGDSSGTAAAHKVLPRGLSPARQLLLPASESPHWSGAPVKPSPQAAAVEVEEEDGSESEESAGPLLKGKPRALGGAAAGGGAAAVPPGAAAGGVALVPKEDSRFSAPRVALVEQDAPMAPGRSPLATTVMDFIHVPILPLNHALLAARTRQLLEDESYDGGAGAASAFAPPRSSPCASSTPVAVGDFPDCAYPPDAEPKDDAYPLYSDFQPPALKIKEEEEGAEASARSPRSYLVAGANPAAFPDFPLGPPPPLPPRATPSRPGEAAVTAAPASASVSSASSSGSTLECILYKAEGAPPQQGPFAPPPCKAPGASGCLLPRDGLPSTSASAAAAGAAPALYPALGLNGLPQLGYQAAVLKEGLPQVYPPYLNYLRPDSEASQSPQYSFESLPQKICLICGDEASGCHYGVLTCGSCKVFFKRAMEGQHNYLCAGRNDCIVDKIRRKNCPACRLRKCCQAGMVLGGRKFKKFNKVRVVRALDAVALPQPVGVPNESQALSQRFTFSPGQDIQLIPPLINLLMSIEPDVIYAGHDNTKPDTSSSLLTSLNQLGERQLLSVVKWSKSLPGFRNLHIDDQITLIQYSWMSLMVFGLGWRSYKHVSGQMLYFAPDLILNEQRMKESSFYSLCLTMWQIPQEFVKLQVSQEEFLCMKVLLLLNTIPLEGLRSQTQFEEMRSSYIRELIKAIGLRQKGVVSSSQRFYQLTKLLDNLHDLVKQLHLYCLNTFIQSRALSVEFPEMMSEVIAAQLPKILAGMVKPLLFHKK
Sequence of Thyrotropin-releasing hormone receptor (Homo sapiens) (P34981 whole entry, looked up): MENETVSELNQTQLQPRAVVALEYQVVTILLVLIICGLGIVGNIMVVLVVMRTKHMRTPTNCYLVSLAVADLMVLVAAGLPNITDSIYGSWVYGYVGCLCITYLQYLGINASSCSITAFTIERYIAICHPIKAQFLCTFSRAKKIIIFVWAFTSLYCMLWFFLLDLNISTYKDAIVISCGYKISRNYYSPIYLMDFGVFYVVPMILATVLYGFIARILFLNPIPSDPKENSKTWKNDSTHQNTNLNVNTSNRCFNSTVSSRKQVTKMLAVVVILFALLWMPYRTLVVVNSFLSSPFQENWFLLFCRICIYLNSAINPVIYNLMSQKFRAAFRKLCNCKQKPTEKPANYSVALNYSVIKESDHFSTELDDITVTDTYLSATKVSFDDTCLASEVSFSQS
Sequence of Estrogen receptor (Homo sapiens) (P03372 whole entry, looked up): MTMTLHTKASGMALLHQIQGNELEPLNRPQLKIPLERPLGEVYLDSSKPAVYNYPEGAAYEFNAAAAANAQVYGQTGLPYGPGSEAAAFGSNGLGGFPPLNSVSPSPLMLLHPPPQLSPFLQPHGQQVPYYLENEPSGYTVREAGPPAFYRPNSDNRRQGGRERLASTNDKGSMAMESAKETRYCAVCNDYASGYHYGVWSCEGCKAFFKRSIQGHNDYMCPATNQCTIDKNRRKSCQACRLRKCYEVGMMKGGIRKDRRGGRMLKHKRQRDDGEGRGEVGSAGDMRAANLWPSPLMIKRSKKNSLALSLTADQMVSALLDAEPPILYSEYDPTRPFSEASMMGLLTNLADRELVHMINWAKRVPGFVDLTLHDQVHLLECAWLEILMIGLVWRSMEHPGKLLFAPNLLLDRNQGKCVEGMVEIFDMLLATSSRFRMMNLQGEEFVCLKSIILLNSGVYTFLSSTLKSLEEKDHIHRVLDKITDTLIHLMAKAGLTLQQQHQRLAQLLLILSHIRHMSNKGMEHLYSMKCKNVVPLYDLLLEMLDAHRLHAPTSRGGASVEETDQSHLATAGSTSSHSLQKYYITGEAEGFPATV

C=CC1CC2C=CC1C2 (configuration not stated)
inactive: [1] | [2] | [3] | [4] | [5] | [6] | [7] | [8] | [9] | [10] | [11] | [12] | [13] | [14] | [15]

O=C(O)CC(=O)C(=O)O
active: [1] 54.6 µM
inactive: [2] | [3] | [4] | [16] | [17] | [7] | [10] | [11] | [12]

C=CC(=O)OCCOCCOCCOCCOC(=O)C=C
inactive: [4] | [5] | [16] | [17] | [7] | [12] | [13] | [14] | [15]
active: [1] 3.08 µM and 6.06 µM | [2] 61.4 µM and 54 µM | [6] 54.8 µM and 68 µM

C[C@H]1C[C@H]2[C@@H]3CCC4=CC(=O)C=C[C@]4(C)[C@@]3(Cl)[C@@H](O)C[C@]2(C)[C@@]1(O)C(=O)CO
inactive: [1] | [2] | [4] | [5] | [16] | [6] | [9] | [11] | [12] | [14] | [15]
active: [7] 0.0237 µM

C#C[C@]1(O)CC[C@H]2[C@@H]3CCc4cc(OC5CCCC5)ccc4[C@H]3CC[C@@]21C
inactive: [1] | [2] | [16] | [6] | [7] | [9] | [10] | [11] | [12] | [13]
active: [3] 29.8 µM

O=C(OCCc1ccccc1)c1ccccc1
inactive: [1] | [2] | [3] | [4] | [16] | [17] | [6] | [7] | [9] | [12] | [13] | [14] | [15]

OC(C#CCN1CCCC1)(c1ccccc1)c1ccccc1
active: [1] 3.76 µM
inactive: [2] | [3] | [4] | [16] | [17] | [6] | [7] | [9] | [10] | [11] | [12] | [13] | [14] | [15]

CCN(CC)c1ccc2c(-c3ccccc3C(=O)O)c3ccc(=[N+](CC)CC)cc-3oc2c1
active: [1] 34.4 µM | [2] 9.69 µM | [3] 8.63 µM | [6] 6.11 µM | [15] 34.7 µM
inactive: [5] | [8] | [9] | [11] | [12] | [14]

Cc1ccc(C(C)OC(=O)C2(C)CCC(C(=O)O)C2(C)C)cc1 (configuration not stated)
inactive: [1] | [2] | [3] | [4] | [16] | [17] | [7] | [8] | [9] | [10] | [11] | [12] | [13]
